# Hit rate of the full screen: of about 24,000 compounds, about 70 (0.3%) were called active. The full list was thinned out, with actives kept by preference. Unmarked numbers belong to inactive results. No stated cut-off is given here; in the data, active means inhibition above about 30%; inconclusive means no clear call, values can overlap the other calls; inactive means below that.
# Biological target: N-formyl peptide receptor 2 (Homo sapiens) (UniProt P25090)
# Test: small molecules displacing FPRL1 fluorescent ligand – cell-based, FPR counter-screen, flow cytometry, primary screen (AID 441);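 further: 0% = buffer alone and 100% = receptor blocker peptide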
# Conditions: FPRL1-expressing cells, fluorescent ligand binding inhibition, hits give high values, concentration not given here
# Sequence of N-formyl peptide receptor 2 (Homo sapiens) (P25090 whole entry, looked up): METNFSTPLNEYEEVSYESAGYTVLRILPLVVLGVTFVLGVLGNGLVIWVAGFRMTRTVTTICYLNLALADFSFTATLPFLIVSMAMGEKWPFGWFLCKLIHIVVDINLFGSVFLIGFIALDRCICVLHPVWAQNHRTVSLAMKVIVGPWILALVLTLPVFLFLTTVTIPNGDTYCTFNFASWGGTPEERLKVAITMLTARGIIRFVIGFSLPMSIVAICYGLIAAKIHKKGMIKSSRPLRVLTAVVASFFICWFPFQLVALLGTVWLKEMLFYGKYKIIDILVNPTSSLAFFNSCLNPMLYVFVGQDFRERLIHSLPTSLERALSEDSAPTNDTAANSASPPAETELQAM
row,SMILES,inhibition
1,CC(C)Cc1cc(C(=O)Nc2cc(Br)ccc2O)no1,-1.4%
2,CCOC(=O)c1oc2c(CN3CCN(C)CC3)c(O)ccc2c(=O)c1-c1ccc(Br)cc1,-3%
3,O=C1C(=O)N(CCN2CCOCC2)C(c2ccccn2)/C1=C(/O)c1ccc(Cl)cc1 (stereo unspecified),-6.2%
4,CCN(CC)CCNC(=O)C1c2ccccc2C(=O)N(C)C1c1cn(C)c2ccccc12 (stereo unspecified),9.3%
5,Cc1ccc(S(=O)(=O)N2C3C=CC(C3)C2C(=O)O)cc1 (stereo unspecified),0.9%
6,c1ccc(CCn2nnnc2CN2CCN(C3CCCC3)CC2)cc1,-2.3%
7,CCOc1ccc(C(CC(=O)O)NC(=O)COc2ccccc2)cc1 (stereo unspecified),0.6%
8,COCCCNC(=O)c1ccc2c(c1)ncn2-c1ccccc1OC,0.4%
9,Nc1scc(-c2ccncc2)c1Cl,-8.7%
10,CCOC(=O)N1CCC(NC(=O)Cn2cc3c(n2)CCCCC3)CC1,0.2%
11,Cc1ccc2cc3cc(C(=O)N4CCCCCC4)oc3nc2c1,3.2%
12,Cc1cccc(C2c3c(n(C)c(=O)n(C)c3=O)N=C3c4ccccc4C(=O)C32)c1 (stereo unspecified),-4.5%
13,Cc1c2cnn(-c3ccccc3)c(=O)c2c(C)n1CCCC(=O)N1CCN(C)CC1,0%
14,O=C(Nc1ccccc1)N(Cc1cccnc1)Cc1ccco1,3.6%
15,COc1cc2ccccc2cc1C(=O)Nc1ccc(S(=O)(=O)Nc2cc(C)on2)cc1,1.4%
16,COc1ccc(NC(=O)CCNC(=O)Cn2ccc3ccccc3c2=O)c(OC)c1,-0.5%
17,Cc1noc(C)c1S(=O)(=O)NCCc1ccc(S(N)(=O)=O)cc1,3%
18,CCN(CC)C(=O)CCC(=O)Nc1ccc(C(=O)OC)cc1,4.2%
19,CC(=O)c1c(C)c[nH]c1C,6%
20,COc1ccc(CC(=O)Nc2ccc(-c3nnc(-c4ccc(C)cc4)o3)cc2)cc1,51.1% (active)
21,Cc1ccc(-c2nc(CS(=O)CC(=O)NC3CCCC3)c(C)o2)cc1 (stereo unspecified),1.4%
22,O=C(c1ccccc1)c1cccn1CC(=O)N1CCN(c2ccc(F)cc2)CC1,14.7%
23,CCCCOc1ccc(C(=O)NCc2ccco2)cc1,-9.3%
24,Cc1cccc(NC(=O)CSc2nnc(NC(=O)CN3CCOCC3)s2)c1,8.7%
25,CCOc1ccc(NC(=O)CCS(=O)(=O)c2cccc3nsnc23)cc1,-3.1%
26,COc1ccc(/C(O)=C2\C(=O)C(=O)N(Cc3ccco3)C2c2ccc(OC)cc2OC)cc1 (stereo unspecified),26.8%
